In the antibiotic and cytotoxicity screens of Wong et al. (2023) one finds cytotoxicity call data, which are given here for 40 molecules.

Each structure is given as a SMILES string. Screen size: about 39,000 compounds; about 3,300 (8.5%) were called active. The full list was thinned out, with actives kept by preference.

The test system of this test is HepG2. Description: cytotoxicity call (relative viability < 0.9). The note with it: 10 µM.
Take `C[C@@H]1CN([C@@H](C)CO)S(=O)(=O)c2ccc(-c3ccc(C(=O)N(C)C)cc3)cc2O[C@H]1CN(C)C(=O)C1CCOCC1`: the cytotoxicity call was “inactive”.
For the molecule `C[C@@H]1CN([C@H](C)CO)C(=O)Cc2cc(NC(=O)Nc3cccc4ccccc34)ccc2O[C@@H]1CN(C)Cc1ccc(C(=O)Nc2ccccc2N)cc1`, the cytotoxicity call is “inactive”.
As for `C[C@H]1CN([C@@H](C)CO)C(=O)c2cc(-c3cccc(C(=O)N(C)C)c3)cnc2O[C@H]1CN(C)C(=O)Cc1ccccn1`, the entry is “inactive”; as for `CCCC(=O)Nc1ccc2c(c1)C(=O)N(C)C[C@@H](OC)[C@H](C)CN(Cc1ccc(-c3ccccn3)cc1)[C@@H](C)CO2`, “inactive”; as for `CC(CC(=O)C1OC1(C)C)C1C(=O)CC2(C)C3=CCC4C(C)(C)C(OC5OCC(O)C(O)C5O)CCC45CC35C(O)CC12C` (stereo not given), “active”.
Turning to `CS(=O)(=O)CS(=O)(=O)C1=C(N2CCOCC2)C2CCN1CC2`, the cytotoxicity call was “inactive”.
As for `CN(C)CC(=O)N[C@@H]1CC[C@H](CCNC(=O)C2CC2)O[C@@H]1CO`, the entry is “inactive”; as for `C=CCC[C@@H](Cc1ccc(F)cc1)C(=O)O[C@@H](CNC(=O)[C@@H](CC=C)CC(=O)N[C@H](CO)Cc1ccccc1)c1ccccc1`, “active”; as for `CO[C@@H]1CN(C)C(=O)c2cc(NC(=O)C3CCCC3)ccc2OC[C@@H](C)N(C(=O)Nc2ccc(C(F)(F)F)cc2)C[C@H]1C`, “inactive”.
For `C[C@@H]1CCCCO[C@@H](CN(C)C(=O)c2ccccc2)[C@H](C)CN([C@@H](C)CO)C(=O)c2cc(NC(=O)Nc3ccc(F)cc3)ccc2O1` the value was “inactive”; for `C[C@@H]1CCCCO[C@H](CN(C)C(=O)C2CCCCC2)[C@H](C)CN([C@@H](C)CO)C(=O)c2cc(NC(=O)Cc3ccccc3)ccc2O1`, “inactive”; for `C[C@@H]1CN([C@H](C)CO)C(=O)c2cc(NC(=O)Nc3ccc(C(F)(F)F)cc3)ccc2O[C@@H](C)CCCCO[C@H]1CN(C)C(=O)Nc1ccc(C(F)(F)F)cc1`, “active”.
`C[C@@H]1CN([C@@H](C)CO)C(=O)c2cc(NC(=O)c3ccccc3)ccc2O[C@@H](C)CCCCO[C@H]1CN(C)C(=O)Cc1ccccc1`: the cytotoxicity call was “inactive”.
On to `COc1ccc(NC(=O)N(C)C[C@@H]2Oc3c(NC(=O)Nc4cccc5ccccc45)cccc3C(=O)N([C@H](C)CO)C[C@@H]2C)cc1`, for which the cytotoxicity call is “inactive”.
Take `Cc1nc(-c2ccc(OCC(C)C)c(C#N)c2)sc1C(=O)O`: the cytotoxicity call was “active”.
Take `NC(=O)c1ccc([N+](=O)[O-])cc1Cl`: the cytotoxicity call was “inactive”.
`Cc1ccc(S(N)(=O)=O)cc1`: the cytotoxicity call was “inactive”.
As for `C[C@@H]1CN([C@@H](C)CO)C(=O)Cc2cc(NC(=O)c3ccncc3)ccc2O[C@H]1CN(C)S(C)(=O)=O`, the entry is “inactive”; as for `O=C(N[C@H](c1ccc(F)cc1)c1ccc2ccccc2n1)C1CCN(Cc2ccc(Oc3ccccc3)cc2)CC1`, “active”; as for `COc1cccc(-c2ccc3c(c2)O[C@H](CN(C)Cc2cncnc2)[C@@H](C)CN([C@@H](C)CO)S3(=O)=O)c1`, “inactive”.
On to `C[C@@H]1CN([C@@H](C)CO)C(=O)Cc2cc(NS(=O)(=O)c3ccc(Cl)cc3)ccc2O[C@H]1CN(C)Cc1ccc(Cl)c(Cl)c1`, for which the cytotoxicity call was “inactive”.
Turning to `C[C@@H]1CN([C@@H](C)CO)C(=O)Cc2cc(NC(=O)Nc3ccc(F)cc3)ccc2O[C@@H]1CN(C)S(=O)(=O)c1cn(C)cn1`, the cytotoxicity call is “inactive”.
As for `COc1cccc(NC(=O)N(C)C[C@@H]2Oc3ncc(C#Cc4cccnc4)cc3C(=O)N([C@H](C)CO)C[C@@H]2C)c1`, the entry is “inactive”; as for `Cc1ccc(CN)cc1Cl`, “inactive”; as for `C[C@@H]1CCCCO[C@@H](CN(C)CC2CCCCC2)[C@@H](C)CN([C@@H](C)CO)C(=O)c2cc(NC(=O)C3CCCCC3)ccc2O1`, “active”.
As for `Cc1ccc(S(=O)(=O)Nc2cccc3c2O[C@@H](CN(C)Cc2ccc(Cl)c(Cl)c2)[C@@H](C)CN([C@@H](C)CO)C3=O)cc1`, the cytotoxicity call is “inactive”.
With `C[C@@H]1CN([C@@H](C)CO)C(=O)c2cccc(NC(=O)c3cnccn3)c2O[C@@H]1CN(C)S(C)(=O)=O`, the cytotoxicity call was “inactive”.
As for `Cc1ccc(S(=O)(=O)N(C)C[C@@H]2Oc3ccc(NC(=O)Cn4cnnn4)cc3C(=O)N([C@@H](C)CO)C[C@@H]2C)cc1`, the entry is “inactive”.
As for `CO[C@@H]1CN(C)C(=O)c2ccc(NC(=O)Nc3ccc(Cl)cc3)cc2OC[C@H](C)N(C(=O)Nc2c(C)noc2C)C[C@@H]1C`, the cytotoxicity call was “inactive”.
`C[C@H](CO)N1C[C@H](C)[C@@H](CN(C)C(=O)Nc2cc(F)ccc2F)Oc2cc(/C=C/c3ccccc3)ccc2S1(=O)=O`: the cytotoxicity call was “inactive”.
With `COc1ccc(S(=O)(=O)Nc2ccc3c(c2)C(=O)N([C@H](C)CO)C[C@@H](C)[C@@H](CN(C)CC2CCCCC2)OCCCC[C@H](C)O3)cc1`, the cytotoxicity call is “inactive”.
Regarding `Cc1noc(C)c1NC(=O)Nc1ccc2c(c1)CC(=O)N([C@@H](C)CO)C[C@@H](C)[C@@H](CN(C)CC1CC1)O2`, the cytotoxicity call is “inactive”.
On to `COCC(=O)Nc1ccc2c(c1)C(=O)N(C)[C@H]1CC[C@@H](CC(=O)NC3Cc4ccccc4C3)O[C@@H]1CO2`, for which the cytotoxicity call was “inactive”.
For `COCC(=O)N1C[C@@H](C)[C@H](OC)CN(C)C(=O)c2ccc(NC(=O)c3ccc(F)cc3)cc2OC[C@H]1C` the value was “inactive”.
On to `C[C@@H]1CCCCO[C@@H](CN(C)S(=O)(=O)c2cccs2)[C@@H](C)CN([C@H](C)CO)C(=O)c2cc(NC(=O)Nc3ccc(C(F)(F)F)cc3)ccc2O1`, for which the cytotoxicity call is “inactive”.
For `CCC(=O)OCC(=O)C1(OC(=O)CC)C(C)CC2C3CCC4=CC(=O)C=CC4(C)C3(F)C(O)CC21C` (stereo not given) the value was “inactive”; for `O=C(Oc1cc(O)cc2c1C[C@@H](OC(=O)c1cc(O)c(O)c(O)c1)[C@@H](c1cc(O)c(O)c(O)c1)O2)c1cc(O)c(O)c(O)c1`, “inactive”; for `C[C@@H]1CCCCO[C@H](CN(C)Cc2ccc(C(=O)O)cc2)[C@H](C)CN([C@@H](C)CO)C(=O)c2cc(NC(=O)Nc3ccc(F)cc3)ccc2O1`, “inactive”.
For `COc1cccc(S(=O)(=O)N(C)C[C@H]2Oc3ncc(C#CCC(C)C)cc3C(=O)N([C@H](C)CO)C[C@H]2C)c1` the value was “inactive”; for `Cc1ccc(S(=O)(=O)Nc2ccc3c(c2)C(=O)N([C@H](C)CO)C[C@H](C)[C@@H](CN(C)Cc2ccc(Cl)c(Cl)c2)OCCCC[C@H](C)O3)cc1`, “inactive”.
